Only some compounds are listed: those with a hit (about 21% of all), similar ones and a draw of the others.
HCV inhibitor: HCV inhibition | Huh7.5.1 HCVcc-Cre infection, luciferase reporter, 44 h | Potency, µM (doses to about 41.8 µM), most hits filed as inhibitors | 340,000 compounds, 3.4% hits | AID 651820
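Cells (1,000/well) were plated 4 h before compound, then infected with HCVcc-Cre virus (~0.5 moi). After 44 h further culture, infection was read as luciferase luminescence following a 15 min substrate incubation at room temperature.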
Pf growth 96h: P. falciparum growth inhibition at 96 hours. P. falciparum luciferase reporter growth, 96 h. Potency, µM (top dose mostly 28.7 µM), most hits filed as inhibitors. 320,000 compounds, 6.9% hits
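Two-generation exposure (96 h) targets delayed-death phenotype. Reporter parasites carrying integrated firefly luciferase, in red cells at 2% hematocrit and 0.05% parasitemia final, kept at 37 C, 5% CO2; luminescence loss indicates inhibition.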
Pf growth 48h: inhibits P. falciparum growth in the first generation, 48 h. P. falciparum luciferase growth in erythrocytes, 48 h. Potency, µM (series often up to 28.7 µM), actives largely listed as inhibitors. 310,000 compounds, 5.9% hits. AID 504832
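Cell-based growth assay: transgenic P. falciparum expressing firefly luciferase, cultured in red cells within RPMI 1640 containing 0.5% w/v Albumax, 24 mM bicarbonate and gentamycin. A drop in luciferase activity indicates inhibition.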
Cycloheximide cs: counter-screen for Shiga toxin inhibitors: cycloheximide protein synthesis inhibition; max response, %; 300,000 compounds, 12% hits; cell reporter, cycloheximide protein synthesis inhibition counterscreen; in the data active = max response mostly above about 13%, no sharp cut-off; inactive = mostly below about 14%; also: read at 38.3 µM for the half of the compounds with a filed dose
AMA1-RON2 inh: AMA1-RON2 (P. falciparum) interaction inhibition | AlphaScreen AMA1-biotinylated RON2 peptide binding | Potency, µM (titrated, usually from 58.2 µM), hits mostly inhibitors | 360,000 compounds, 0.2% hits | AID 720542; also: nearly all actives have a fitted effect of over 45% in size
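AMA1 (3D7) with his tag at 25 nM final met compounds first, then biotinylated RON2 peptide at 25 nM; detection used donor plus acceptor beads, 10 µg/mL apiece, read by AlphaScreen after 30 min at room temperature.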
Shiga toxin inh: Shiga toxin inhibition; inhibition, % at 38.7 µM; 290,000 compounds, 9.2% hits; AID 2315; Vero cells, Shiga toxin protein synthesis inhibition reporter; in the data active = inhibition mostly above about 28%, no sharp cut-off; inactive = mostly below about 43%
A number is an active result; – = inactive; ? = inconclusive; · = no result shown; [ ] = remark or other dose. Unless noted, calls follow the shape of the dose curve; as a rule, active = well fitted curve in the direction sought with a large enough effect; inconclusive = small, poorly fitted or top-dose-only effect, or another doubt; inactive = no such curve, though single readings can be large; an effect the other way counts as inactive or inconclusive.

SMILES	HCV inhibitor	Pf growth 96h	Pf growth 48h	Cycloheximide cs	AMA1-RON2 inh	Shiga toxin inh
COc1ccccc1NC(=O)CCCc1nnc2n(C)c(=O)c3sccc3n12	–	–	–	–	–	–
CC(C)N(Cc1ccccc1)C(=S)Nc1cccnc1	–	7.4µM	?	–	–	–
NC(=O)c1ccc[n+](CC(=O)c2cccc([N+](=O)[O-])c2)c1	–	–	–	–	–	–
Cc1oc(-c2cccs2)cc1C(=O)N1CCCC(C)(C(=O)O)C1 (stereo unspecified)	·	·	·	·	–	·
Cc1ccc(-n2nnc(-c3cccnc3Cl)n2)cc1	?	–	–	47	–	87
Cc1c(C(=O)NCCc2ccccc2)oc2ccc(S(=O)(=O)N3CCC4(CC3)OCCO4)cc12	11.2µM	?	?	–	–	–
COc1ccc(-n2cnc3cc(NCc4cccs4)ccc32)cc1	?	–	?	50.9	–	99.6
COc1ccc(Cn2c(N)c(C#N)c3nc4ccccc4nc32)cc1	–	?	4.7µM	–	–	–
CC(C)(C)c1ccc(C(=O)O/N=C(\N)c2ccccn2)cc1	?	–	?	–	–	–
Cc1nc(C)c(NC(=O)N2CCc3ccccc32)cc1NC(=O)N1CCc2ccccc21	–	·	?	–	–	–
Cc1cc(-c2ccccc2)nc(N/N=C/c2ccc(N(C)C)cc2)n1	12.6µM	·	·	·	–	·
CC(=O)N1CCCc2cc(S(=O)(=O)Nc3ccccc3C)ccc21	–	–	–	–	–	–
CN(N)c1nc(-c2ccccc2)cc(-c2ccccc2)n1	?	–	–	–	–	–
Cc1ccc(C(=O)CNc2nc3c(c(=O)[nH]c(=O)n3C)n2Cc2ccccc2)cc1	–	9.3µM	13µM	–	–	–
Cc1ccccc1S(=O)(=O)NC(=O)C1(C)CCN1C(=O)COc1ccc(Cl)cc1 (stereo unspecified)	·	·	·	·	–	·
Cc1ccc2nc(SCC(=O)NC3CCCc4ccccc43)[nH]c2c1 (stereo unspecified)	11µM	–	–	–	–[2.32 µM]	–
Cn1c(Oc2ccc(Cl)cc2)c(C=O)c2ccccc21	?	9.3µM	?	–	–	–
Nn1c(SCC(=O)Nc2ccc(Oc3ccccc3)cc2)nnc1C1CC1	–	?	8.3µM	–	–	–
O=C(N/N=C/c1ccc(Br)cc1)c1ccc(Br)o1	–	–	–	50.6	–	65.5
CC(C)(C)c1ccc(C(=O)Nc2ccc(NC(=O)C(=O)O)cc2)o1	–	–	–	–	–	–
COc1ccc2c(c1)c(/C=N/Nc1ccc(C(=O)O)cc1)c(C)n2C	–	–	–	43	–	70
O=S1(=O)CCC(NC(=S)Nc2ccccc2)C1 (stereo unspecified)	–	–	–	–	–	–
C/C(=N\NC(=O)c1c(C)nc2ccccn12)c1ccccc1F	–	–	–	–	–	–
CCOC(=O)[C@H]1[C@H]2COc3ccc(OC)cc3[C@@H]2N2C(=O)CN(CC3CCCO3)C(=O)[C@@]12C (stereo partly specified)	–	?	–	·	–	·
CC(C)OCCCn1c(=O)c2ccccc2n2c(CCC(=O)NC3CCN(Cc4ccccc4)CC3)nnc12	?	15µM	?	–	–	–
SMILES	HCV inhibitor	Pf growth 96h	Pf growth 48h	Cycloheximide cs	AMA1-RON2 inh	Shiga toxin inh
COc1ccccc1-c1nnc(NC(=O)c2ccc(S(=O)(=O)N(C)Cc3ccccc3)cc2)o1	?	10µM	–	–	–	–
Cc1ccc(NC(=O)c2nc(S(=O)(=O)Cc3ccccc3)ncc2Cl)cc1	?	–	–	–	–	–
Cc1ccc(C)c(C(=O)CSc2n[nH]c(C)n2)c1	–	?	–	–	–	–
O=C(Nc1ccc2c(c1)OCCO2)C(=O)NC1CC1	–	–	–	29	–	80
Cc1ccc(Nc2nc(-c3ccc(C)cc3)c(CC(=O)O)s2)cc1	–	–	–	14	–	–
CCOC(=O)c1ccc(N2C(=O)C3CCCN3C2=S)cc1 (stereo unspecified)	–	?	?	·	35µM	·
O=C(N/N=C/c1ccncc1)c1cc2ccccc2cc1O	–	?	–	32	–	31
CCN(CC)S(=O)(=O)c1cccc(NC(=O)C2SC(=Nc3ccc(C)cc3C)C(C(=O)NCC3CCCO3)=C2N)c1 (stereo unspecified)	–	·	9.28µM	–	–	–
O=C(NCCCN1CCOCC1)C(=O)N/N=C/c1ccccc1Cl	–	–	–	19	–	–
O=C(NCc1ccccn1)Nc1cc(Cl)cc(Cl)c1	–	–	?	–	–	–
CCOC(=O)c1sc(NC(=O)c2cc3ccccc3o2)nc1C	–	?	–	39.7	–	60.6
Cc1cccc(C)c1-n1nnnc1C1c2ccccc2C(=O)N1C1CC1 (stereo unspecified)	·	·	·	·	–	·
CN(C)c1ccc(-c2sc(Nc3ccccc3)n[n+]2-c2ccc(F)cc2)cc1	?	?	–	35.9	–	50.4
O=C1CCSC2=C1SCc1sccc12	·	·	·	·	–	·
CC(=O)c1cccc(NC(=O)CSc2n[nH]c(=O)n2C2CC2)c1	–	·	·	·	–	·
Cc1nc(NC(=O)c2ccc(F)cc2)sc1C(=O)Nc1ccc2c(c1)CCC2	–	–	–	–	–	–
COc1ccc(C(=O)/C=C/c2ccccc2)c(OC)c1	–	?	–	31.7	–	54.2
COc1cc(/C=N/NC(=O)c2nnn(-c3nonc3N)c2C(C)C)ccc1O	?	–	–	–	–	–
Cc1c(CC(=O)NCC(C)C)c(=O)oc2cc3c(cc12)CCC(C)(C)O3	?	–	?	23.0	–	40.6
CN(C(=O)c1cccc(S(=O)(=O)N2CCCC2)c1)C1CCCCC1	–	–	–	·	–	·
CCCCC1Cc2[nH]c(=S)[nH]c(=O)c2C(c2ccc(F)cc2)O1 (stereo unspecified)	·	·	·	·	–	·
O=C(Nc1nccs1)c1cnc2sccn2c1=O	·	·	·	·	–	·
OCCC1CN(CC2CCCCC2)CCN1CC1CCCCC1 (stereo unspecified)	?	–	–	–	–	–
CC1CCC2(CC1)NC(=O)N(CC(=O)N1CCN(S(=O)(=O)c3ccc4c(c3)CCC4)CC1)C2=O (stereo unspecified)	–	–	–	·	–	·
CCc1ccc(Nc2ncccc2C#N)cc1	–	–	–	28.2	–	–
SMILES	HCV inhibitor	Pf growth 96h	Pf growth 48h	Cycloheximide cs	AMA1-RON2 inh	Shiga toxin inh
O=C(COC(=O)c1ccc2c(c1)OCCO2)NC1CCCCC1	–	–	–	·	–[11.6 µM]	·
Cc1ccc(S(=O)(=O)Nc2ccc(NC(=O)/C=C/C(=O)O)cc2)cc1	–	–	–	–	–	–
COc1ccc(/C=N/n2cc(-c3ccccc3)nc2N)cc1	–	10.4µM	?	28.4	–	42.8
Cc1ccc(NC(=O)COc2coc(CN3CCN(c4ccccc4)CC3)cc2=O)cc1	?	4.7µM	?	·	–	·
CCN=c1scc(C)n1/N=C/c1ccc(O)c(O)c1O	–	7.38µM	?	25.4	?	–
COc1ccc(S(=O)(=O)Nc2cccc3c2O[C@H](CN(C)C(=O)Nc2ccccc2)[C@@H](C)CN([C@H](C)CO)C3=O)cc1	–	·	·	·	–	·
COc1cccc(NC(=O)NCc2ccccn2)c1	–	2.1µM	–	17	–	30
O=C(NC1CCCC1)c1nc(-c2ccco2)oc1-c1ccccc1	·	·	·	·	–	·
COc1ccc(C(=O)N2CCN(S(=O)(=O)c3ccc4c(c3)OCCO4)CC2)cc1OC	–	–	?	·	–	·
O=C(COC(=O)c1cccs1)c1ccccc1	–	–	–	42	–	78
